Data as given in the supplement of paper PMC6555819.

What follows are sequences tested on RXRa homodimer (NR concentration 180 nM) (assay: PBM binding z-score (relative to random genomic background probes); higher = stronger binding; sequences stand for … in GC…GCGATTGACAGCGTAGAATGAAGG).
In short: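 Binding buffer was PBS pH 7.4 with 2% milk, 0.02% Triton X-100, 1 mM DTT, 0.2 mg/mL BSA and 0.4 mg/ml salmon testes DNA. In it, ligand-free nuclear receptor dimers were incubated 1 h on custom Agilent 4×180K protein-binding microarrays carrying double-stranded probes. Antibodies against each partner (one per run) detected binding, and z-scores were calculated against random background probes after regression normalization of scanned fluorescence.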

Sequence | PBM binding z-score
TCTATTAGTTGAAGGGCAAACGACGAGTCCGTTT | 1
ATCGAAAGGTCGAAGGTAAGTATACCCACCCGAA | 4.24
ACTGGCAGGCCAAGGGTCACTCAAGATTAGTCCG | 3.95
CCGACTGGGGCAAGGTTACCATAACGCACAGCCA | 1.34
ATCTCTAGGTAAAGATAGTACAGTGAATGCAAAT | 0.301
ATCTGTAGGTAAAGATAGTTCAGTGAATGCAAAT | 0.326
CCTAATTGGTCAGGAGGTCACACACCGGATATGA | 4.88
CATGCTAGGTCAATGGTCAGCTAAAGCAGCTCGC | 2.29
ATATGTAGGTTAGCTGGGGTCATACAGACTAGGC | 6.14
ATCTCTAGGTAAAGTTAAGTGAAAGATCGATAGA | 0.171
ACTATTAGTTGACTTCGGGCAACCGATACGACGC | 0.42
CCTTACGGGTCACTGACAAGTTATAGCATTTGGA | 5.12
ACTAGCAGGCCAAGTTTGGGTCACCCAAACAAAG | 1.45
CCGACTGGGGCAAAGGTTACCAGACTCAGTACGA | 3.93
GCTAGTTGGTCAGTAAAAGGTCACAAACCGGTCG | 4.8
ATATGTAGGCTAGCTGGGGTCATTCAGACTAGGC | 4.96
CATACAGGGTCAGCTAGGCCAGAGTCGGGACGGC | 4.21
ATCTGTAGGTAACAAGTTCAGTGAAAGAGAGGAC | 0.902
AGTCATAGTTCAGGACGAGGTAACGTAAAGCACG | 1.39
TCATATAAGTAAATGCTAGGTGAAAGTCCGATCT | 0.855

Sequence | PBM binding z-score
TCATAAAGGTAAAGGTGAAAGTCGAACGATATGA | 2.73
TCTGCTAGGTCAACCATGGTCAGCTAATCTGCTA | 3.24
TGAATTAGGTTATAAGATCAGGGAACGTTGCAAA | 0.503
ATATCTAGGTTAAGGGTCATTCAGGTTGGTTCGC | 5.68
TCTATTGGTTGAAGGGCAACCGACGAGTCCGTTT | 0.744
ACTTACGCGTCAACGAGGTTATAGCACGCGTATA | 1.09
ACTAGTTGGTCAGCTGACGTCACACACAATTCGG | 0.459
CTCGAAAGGTCGTACTCAGGTGAGTATACCAAAC | 4.91
TCGAGTAGGTTGGTCGGGGCATTCAGCCAACATA | -0.429
CCTACTGGGCCAAGGTCATTGTTCAGTCAAAGCA | 2.91
CCTACTGGGCCATTTAGAGGTCATTGATCATATG | 3.21
CTCGAAAGGTCGGTTCAGGTGAGTATACGGATAA | 2.23
ATCTCTACGTAAAGTTCAGTGAAAGATCGATAGA | 1.2
CGACAAAGTTCAAGGTAACGTAACAGAAAGCAGC | 4.69
CAAACTAGATCACGAAAGGTCAAAGTCGAATGAC | 6.64
CCTAACGGGTCAAGGTTATAGCACGGGTGGTACG | 4.35
CCGACTGGGGCATACGGTTACCATAAGCCAGCCC | 0.369
ATCTGTAGGTAAAGTTCAGTGAAAGATCGATAGA | 1.16
ATCTCTAGGTAAAGTTCAGTTAAAGATCGATAGA | 1.5
CGTCCAAGGTCAATACTAGGTCAGTGAAAGCATT | 4.84
